# From PubChem BioAssay (NCI)
# Compounds without any hit were thinned out: in the full panel of roughly 83,000, 20% have a hit.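 Step 1: grow cells in 96-well plates. Step 2: add test compound at a single concentration. Step 3: incubate 48 h. Step 4: record percent growth.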 Unmarked numbers belong to inactive results. Calls of active or inactive are those of the source. The calls were made as follows: active = growth percent below 10; inactive = the rest.
# What was measured:
# Test in all cases: NCI-60 one-dose screen, 48 h (100 = growth as untreated, 0 = no growth, -100 = all killed)
# NCI-H226 lung = conditions: 10 µM
# NCI-H322M lung = conditions: 10 µM
# HOP-62 NSCLC = conditions: 10 µM
# NCI-H460 lung = conditions: 10 µM
# NCI-H522 lung = conditions: 10 µM
# A549/ATCC NSCLC = conditions: 10 µM
# DU-145 prostate = conditions: 10 µM
# K-562 leukemia = conditions: 10 µM
# SF-539 CNS = conditions: 10 µM
# M14 melanoma = conditions: 10 µM
# HCT-15 colon = conditions: 10 µM
# HT29 colon = conditions: 10 µM
# SNB-75 CNS = conditions: 10 µM
# SNB-19 CNS = conditions: 10 µM
# U251 CNS = conditions: 10 µM
# MOLT-4 leukemia = conditions: 10 µM
# SR leukemia = conditions: 10 µM
# RPMI-8226 leukemia = conditions: 10 µM
# SK-OV-3 ovarian = conditions: 10 µM
# MDA-MB-468 breast = conditions: 10 µM unless noted
Structure (SMILES),growth (NCI-H226 lung),growth (NCI-H322M lung) [%],growth (HOP-62 NSCLC),growth (NCI-H460 lung),growth (NCI-H522 lung),growth (A549/ATCC NSCLC),growth (DU-145 prostate),growth (K-562 leukemia),growth (SF-539 CNS),growth (M14 melanoma),growth (HCT-15 colon),growth (HT29 colon),growth (SNB-75 CNS),growth (SNB-19 CNS) [%],growth (U251 CNS),growth (MOLT-4 leukemia),growth (SR leukemia),growth (RPMI-8226 leukemia),growth (SK-OV-3 ovarian),growth (MDA-MB-468 breast)
Fc1ccc(/C=C/c2nc3ccccc3n3c(-c4ccc(Cl)cc4)nnc23)cc1,77.4%,89.6,107%,59.6%,-81.7% (active),82%,68%,10%,85.5%,63.8%,24%,59.5%,86.8%,86.2,73%,2.97% (active),-3.04% (active),53.5%,104%,-2.32% (active)
CCOC(=O)c1ccc(NC(=O)CSC(CC(=O)c2sc(Nc3ccccn3)nc2C)c2ccccc2F)cc1 (stereo not given),4.65% (active),17.5,3.54% (active),-40.7% (active),-22.7% (active),1.12% (active),1.39% (active),5.79% (active),-27.3% (active),0.872% (active),-42% (active),-28.3% (active),-3.07% (active),21.1,-70.4% (active),11.5%,4.27% (active),-14.2% (active),5.92% (active),3.8% (active)
CCOc1ccc(/C=N/NC(=O)Cn2nc(Cc3ccc(OC)cc3)c3onc(C)c3c2=O)cc1,6.7% (active),62.1,7.48% (active),-7.59% (active),46.6%,0.727% (active),14.4%,44.7%,-32.6% (active),39%,49.9%,16.6%,-39.9% (active),29,4.53% (active),58.3%,29.8%,67.9%,-26.6% (active),40.4%
